The list is not random: actives were taken first. Their share in the collection is about 9.2%.
HPGD inh – HPGD (human) dehydrogenase inhibition | P15428 | purified HPGD, NADH fluorescence kinetic, PGE2 substrate | Potency, µM, actives largely listed as inhibitors | 150,000 tested, 4.3% active
Target sequence (P15428 whole entry, looked up): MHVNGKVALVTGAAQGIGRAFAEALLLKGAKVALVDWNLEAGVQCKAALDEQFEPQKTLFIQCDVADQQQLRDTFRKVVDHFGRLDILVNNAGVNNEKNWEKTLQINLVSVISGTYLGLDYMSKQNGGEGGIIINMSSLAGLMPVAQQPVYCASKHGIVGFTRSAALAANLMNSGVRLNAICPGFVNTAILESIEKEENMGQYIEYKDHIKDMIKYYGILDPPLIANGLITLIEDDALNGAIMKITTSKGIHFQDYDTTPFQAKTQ
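20 nM HPGD preincubated 15 min at room temperature with compound in 50 mM Tris-HCl pH 8, 0.01% Tween 20. Started with 1 mM NAD+ and 30 uM prostaglandin E2; NADH fluorescence (360/450 nm) read 5 times over 30-s intervals, last minus first.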
HTT aggregate – reduces HttQ103-GFP aggregates in PC12 cells; PC12 HttQ103-GFP aggregates, Acumen cytometry, 40 h; Potency, µM (doses to about 46.1 µM), actives largely listed as inhibitors; 220,000 tested, 1.1% active; active means well fitted curve in the direction sought with a large enough effect; inconclusive means small, poorly fitted or top-dose-only effect, or another doubt; inactive means no such curve, though single readings can be large; an effect the other way counts as inactive or inconclusive; further: nearly all actives have a fitted effect of over 60% in size
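Compounds (qHTS titration) were added to PC12 cells expressing an ecdysone-driven HTT exon 1 Q103–GFP fusion after induction with 100 nM tebufenozide. Aggregate formation was measured as GFP objects in cell lysates.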
JMJD2E inh – blocks human JMJD2E demethylase activity. B2RXH2. JMJD2E catalytic domain, FDH-coupled NADH fluorescence (FDH is formaldehyde dehydrogenase). Potency, µM (series often up to 57.1 µM), actives largely listed as inhibitors. 230,000 tested, 1.6% active. AID 2147; further: nearly all actives have a fitted effect of over 50% in size
Target sequence (B2RXH2 1-337 limits assumed): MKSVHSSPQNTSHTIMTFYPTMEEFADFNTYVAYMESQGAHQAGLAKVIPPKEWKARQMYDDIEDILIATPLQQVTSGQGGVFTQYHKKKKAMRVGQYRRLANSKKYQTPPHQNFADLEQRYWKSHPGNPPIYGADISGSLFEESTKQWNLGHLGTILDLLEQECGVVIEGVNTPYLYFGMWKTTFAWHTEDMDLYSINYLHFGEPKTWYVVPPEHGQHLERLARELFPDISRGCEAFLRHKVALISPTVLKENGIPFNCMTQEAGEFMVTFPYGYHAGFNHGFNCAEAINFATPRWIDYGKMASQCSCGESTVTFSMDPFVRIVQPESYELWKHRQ
Lamin A splicing – changes lamin A minigene splicing in HeLa cells | Potency, µM (top dose mostly 46.1 µM), most hits filed as inhibitors | HeLa LMNA splicing GFP/RFP minigene ratio, 48 h | 200,000 tested, 0.01% active; active means well fitted inhibition curve with a large enough effect in the signal ratio, with a control signal flat, not every such curve was filed as active; inconclusive means small, poorly fitted or top-dose-only effect, or effect the other way, or a change in a side signal; the % refers to the signal ratio
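Read-out is the ratio of GFP to DsRed2 object intensity, acquired by 488 nm laser-scanning cytometry on HeLa lamin A-EGFP minigene reporter cells. Compound incubation 48 hrs at 37 °C in Opti-MEM with 2% FBS; DMSO 0.5% final.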
ALDH1A1 inh – blocks purified human ALDH1A1 activity | P00352 | Purified ALDH1A1, NADH fluorescence, propionaldehyde substrate | Potency, µM (doses to about 75.3 µM), hits mostly inhibitors | 220,000 tested, 7.3% active | AID 1030
HTT ATP protect – Huntington cell model cytoprotection by ATP luminescence | PC12 HTT-Q103 induced, cytoprotection, ATP luminescence, 40 h | Potency, µM (highest dose often 56.4 µM), actives largely listed as activators | 230,000 tested, 0.14% active | AID 1471; active means well fitted curve in the direction sought with a large enough effect; inconclusive means small, poorly fitted or top-dose-only effect, or another doubt; inactive means no such curve, though single readings can be large; an effect the other way counts as inactive or inconclusive; further: nearly all actives have a fitted effect of over 45% in size
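ATP quantification (ATPlite) reports survival of PC12 cells in which tebufenozide, 100 nM final, switches on Htt exon 1 with 103 glutamines linked to GFP; compounds are titrated.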
Hits are given with their value; n = inactive; u = inconclusive; x = no result shown; [ ] = another dose, or the depositor's remark. Unless noted, the call rests on the fitted dose curve; in most records, active means well fitted inhibition curve with a large enough effect (not every such curve was filed as active); inconclusive means small, poorly fitted or top-dose-only effect, or another doubt; inactive means no such curve, though single readings can be large or run the other way.

SMILES | HPGD inh | HTT aggregate | JMJD2E inh | Lamin A splicing | ALDH1A1 inh | HTT ATP protect
Cc1ccc(SCC(=O)Nc2ccc(S(=O)(=O)Nc3nccs3)cc2)cc1 | n | n | n | n | u | n[10 µM]
CCOc1ccc2nc(SC3CC(=O)N(c4ccc(OC)cc4OC)C3=O)sc2c1 (configuration not stated) | x | x | n | u | 25.1µM | x
c1ccc2c(c1)-c1nc3ccccc3cc1[C@H]2N1CCOCC1 | n | x | x | x | n[13.5 µM] | n[10 µM]
Cc1ccc(C(=O)CSc2nn3c(=O)c(C(C)(C)C)nnc3s2)cc1 | n | n | n | n | u | n
CC1CCCC(NC(=O)COC(=O)CN2C(=O)C3CCCCC3C2=O)C1C (configuration not stated) | n | n | n | n | 25.1µM | n[10 µM]
COc1c(O)cccc1/C=N/NC(=O)Cn1ccnc1C | x | n[9.22 µM] | 10µM | x | x | n[10 µM]
S=c1[nH]nc(-c2ccccn2)n1/N=C/c1cccs1 | n | n | n | n | n | x
O=C(Nc1ccc2nc(SCC(=O)N3CCOCC3)sc2c1)c1cccc(Cl)c1 | x | x | x | n | x | x
CCc1ccc(Sc2cc(C(=O)NCc3ccccc3OC)c3ccccc3n2)cc1 | x | x | x | n | x | x
CC1(C)CC(C(CCN(Cc2ccccc2)C(=O)c2ccco2)c2ccc(F)cc2)CCO1 (configuration not stated) | n | u | n | u | u | n[10 µM]
COc1ccc(C(C(=O)Nc2ccc(C(C)C)cc2)N(Cc2ccco2)C(=O)CC2NC(=O)NC2=O)cc1 (configuration not stated) | x | n | n | x | 25.1µM | n
NC(=O)N/N=C/c1c(O)ccc2oc3c(c12)CCCC3 | x | n[9.22 µM] | 28µM | x | x | n[10 µM]
O=C1C[C@@H](O)[C@@H](O)[C@H]2[C@@H]3C(=O)N(C[C@@H]4CCCO4)C(=O)[C@@H]3CC[C@H]12 | x | x | x | x | n[13.5 µM] | n[10 µM]
Cc1[nH]n(C(N)=S)c(=O)c1N=Nc1ccc2ccccc2c1 | x | n | n | u | 7.94µM | n
Cc1[nH]c(=O)[nH]c(=O)c1Cc1cccc2ccccc12 | x | n | n | x | 10µM | x
Cc1ccc2c(CSc3nnc(N)s3)cc(=O)oc2c1 | 20µM | n | n | n | 22µM | n
COC(=O)C1=C(O)/C(=C\c2cc(C)n(-c3ccccc3C)c2C)N=C1C | n | n | u | n | u | n[10 µM]
CCC(CO)[n+]1c(C)cc(/C=C2\Sc3ccccc3N2Cc2ccccc2)cc1C (configuration not stated) | u | 20µM | n | u | u | n[10 µM]
COCc1cc(C)nc2c1C(=O)NC(c1ccc(C)cc1)N2Cc1ccccc1 (configuration not stated) | x | x | x | n | x | x
CC(C)(C)c1nnc2sc(SCC(=O)c3ccc(Cl)cc3)nn2c1=O | 28µM | u | n | u | 4.5µM | n
COc1ccc(CNC(=O)c2ccccc2SC)cc1 | 6.31µM | n | n | n | n | n
O=C1C=C(O)c2c(O)cccc2C1=O | x | n[9.22 µM] | 6.3µM | x | x | n[10 µM]
C=CC[C@@H]1C=C[C@H](O/N=C(\C)CCN2CCCCc3nc(C)c(C)cc32)[C@H](CO)O1 | x | x | x | x | n[13.5 µM] | u
O=C(c1cccc(S(=O)(=O)Nc2ccccc2F)c1)N1CCN(c2ccccc2F)CC1 | x | n | n | u | u | n
O=C(O)CC[C@@H](C(=O)O)N1C(=O)[C@@H]2[C@@H]3CC[C@H](C3)[C@@H]2C1=O | n | x | x | x | n[13.5 µM] | n[10 µM]
SMILES | HPGD inh | HTT aggregate | JMJD2E inh | Lamin A splicing | ALDH1A1 inh | HTT ATP protect
O=c1c2cc(NC(=S)N3CCCCC3)ccc2nc2n1CCCCC2 | x | n | u | x | u | n
CN1CCN(c2ncnc3ccc(-c4ccccc4Cl)cc23)CC1 | x | x | x | u | u | n
Cc1ccc(CNC(=O)c2ccc3c(=O)n(CC4CCCO4)c(=S)[nH]c3c2)cc1 (configuration not stated) | n | n | n | n | u | n
O=Cc1s/c(=N\S(=O)(=O)c2ccccc2)n(CCCCl)c1Cl | x | 5.01µM | n | u | u | n
CCONc1ncnc2nonc12 | n | n | n | n | n | x
COc1ccc(C(=O)c2cnc3ccccc3c2-c2ccccc2)cc1 | u | u | n | n | 1.4µM | n
COC(=O)C1=C(C)N=C2SCCC(=O)N2C1c1ccc(OC(=O)c2ccco2)cc1 (configuration not stated) | n | n | n | n | n | n[10 µM]
COc1cccc(NC(=O)Cn2nnc(C(=O)NCCc3ccccc3)c2N)c1 | x | x | x | n | x | x
Cn1c(=O)c(C(=O)CCl)c(N)n(Cc2ccccc2)c1=O | n | n | n | u | 7.08µM | x
Cc1ccccc1-c1nc(CSc2nc3c(c(=O)[nH]2)CCC3)c(C)o1 | 4.5µM | n | n | n | n | x
CCOc1ccccc1N/C(=C(/C(Cl)=C(Cl)Cl)[N+](=O)[O-])n1cncn1 | n | n | n | n | 20µM | n
CC12CCC(CC1=O)C2(C)C (configuration not stated) | n | x | x | x | 7.1µM | n
Cc1ccc(CNC(=O)C(Cc2ccccc2)NS(=O)(=O)c2ccc(Br)s2)cc1 (configuration not stated) | n | 25µM | n | u | n | x
Cc1ccc(S(=O)(=O)N(Cc2cc3ccccc3[nH]c2=O)c2cccc(C)c2)cc1 | x | n[9.22 µM] | n | x | n | n[10 µM]
CCSc1oc(-c2cccs2)nc1S(=O)(=O)c1ccccc1 | u | 13µM | n | n | u | n[10 µM]
O=C(O)C[C@@H]1C(=O)O[C@@H]2C(COC(=O)c3cc(O)c(O)c(O)c3)O[C@@H](OC(=O)c3cc(O)c(O)c(O)c3)[C@@H](OC(=O)c3cc(O)c(O)c4c3[C@H]1[C@H](O)C(=O)O4)[C@H]2OC(=O)c1cc(O)c(O)c(O)c1 (some centres not stated) | x | n[9.22 µM] | 0.71µM | x | x | n[10 µM]
C=CCn1c(C)cc(C(=O)COc2ccc(C)nc2[N+](=O)[O-])c1C | n | n | n | u | u | x

Compound activity as filed in PubChem.
